Reference: PubChem BioAssay AID2158 (National Center for Advancing Translational Sciences (NCATS), 2009)
Values joined by “and” are separate entries in the source; they are usually repeats but may differ in a detail not shown here. Equal values may be shown once. Records with an inconclusive call do not appear. Active and inactive are the calls of the source. Calls come from the whole dose curve; as a rule, active = well fitted inhibition curve with a large enough effect; inconclusive = small, poorly fitted or top-dose-only effect; inactive = no such curve, though single readings can be large or run the other way.

Each compound was assayed against Cruzipain (Trypanosoma cruzi) (UniProt P25779) (assay: Confirmation qHTS Assay for Inhibitors of Cruzain). Details: purified cruzain, Z-FR-AMC fluorescence, 0.01% Triton.
Method in brief: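 Reaction progress from the 60 s rise in AMC fluorescence (ex 360, em 450 nm) after adding 2 uM Z-FR-AMC. Before this, 1.5 nM cruzain sat 15 min at room temperature with compound in pH 5.5 acetate buffer with 5 mM DTT and 0.01% Triton X-100.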
Note: nearly all actives have a fitted effect of over 40% in size.
Potency is the fitted concentration of half-maximal effect.
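Throughout, for Activity change, negative = inhibition: plate controls were uninhibited enzyme control for no effect and buffer wells lacking enzyme for full effect.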

Cruzipain (Trypanosoma cruzi), sequence (P25779 123-467 limits assumed): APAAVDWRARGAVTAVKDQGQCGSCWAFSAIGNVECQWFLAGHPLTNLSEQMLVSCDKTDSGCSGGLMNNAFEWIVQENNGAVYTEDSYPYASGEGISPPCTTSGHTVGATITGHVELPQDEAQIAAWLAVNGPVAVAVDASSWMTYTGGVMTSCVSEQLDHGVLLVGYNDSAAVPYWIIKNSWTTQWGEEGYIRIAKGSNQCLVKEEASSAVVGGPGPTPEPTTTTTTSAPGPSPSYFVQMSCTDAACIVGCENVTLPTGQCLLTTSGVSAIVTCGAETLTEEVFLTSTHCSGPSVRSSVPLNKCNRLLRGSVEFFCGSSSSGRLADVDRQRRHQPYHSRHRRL

Activity change, negative = inhibition, inactive:
O=C(Nc1ccc(O)c(-c2nc3ccccc3o2)c1)C1(c2ccc([N+](=O)[O-])cc2)CCCC1 -1.92%
Cc1ccccc1OCC(=O)NCC(=O)OC(c1ccccc1)c1ccccc1 -14.6%
Cc1ccc(NC(=O)c2ccc(-n3nncc3-c3ccccc3)cc2)cc1 2.57%
COc1ccc(-c2nc(C#N)c(NCCCN3CCOCC3)o2)cc1 -29.3%
CCc1ccc(OCCCn2c(CCCNC(=O)C3CCCCC3)nc3ccccc32)cc1 -18.8%
O=C(Cc1nnc(-c2cc3ccccc3[nH]2)s1)Nc1cc(C(F)(F)F)ccc1Cl -8.66% and 1.72%
O=C(Nc1cc(C(F)(F)F)ccc1Cl)[C@H](O)CCc1ccccc1 -26.3%
Cc1ccc2[nH]c(=O)c(CN(CCO)Cc3nnnn3Cc3ccccc3)cc2c1 -1.03%
O=C(CNC(=O)c1ccccc1)NCC(=O)OCC(=O)c1cccc2ccccc12 -13.9%
CCSc1nnc(NC(=O)/C=C/c2ccc3c(c2)OCO3)s1 -48.4%
CC(C)(C)OC(=O)Cc1nnc(-c2nc3ccccc3[nH]2)s1 -9.29%
Cc1cc(OCC(=O)Nc2ccc(N3CCCC3)cc2)cc(C)c1Cl -30.4%
CC(C)CC(O)C(=O)Nc1cc(C(F)(F)F)ccc1Cl (centres undefined) -12%
O=C(Nc1ccccc1)c1ccc(-n2nncc2-c2ccccc2)cc1 -11.6%
Cc1ccccc1OCC(=O)NCC(=O)OCc1ccc2ccccc2c1 -17.8%
CC(C)(C)OC(=O)Cc1nnc(-c2cc3ccccc3[nH]2)s1 -10.9%
O=C(Cc1nnc(-c2nc3ccccc3[nH]2)o1)Nc1cc(C(F)(F)F)ccc1Cl -0.284%
N#CN1CCC(NS(=O)(=O)c2cccc(C(F)(F)F)c2)CC1 0.31%
O=C(CCN1C(=O)/C(=C/C=C/c2ccccc2)SC1=S)Nc1nccs1 1.52%

Potency, active:
CN1N/C(=C\c2ccccc2)N=C2C(=O)N(C)C(=O)N=C21 1.12 µM
O=C(NCCCO)c1ccc2nc(-c3ccco3)c(-c3ccco3)nc2c1 12.6 µM
Cc1ccc(-c2c3c(=O)n(C)c(=O)n(C)c3cn2-n2cnnc2)cc1 25.1 µM
O=C(CNC(=O)C1CCCCC1)OCC(=O)c1ccc(Br)cc1 2.24 µM
O=C(CNC(=O)c1ccccc1)OC(C(=O)Nc1cc([N+](=O)[O-])ccc1F)c1ccccc1 (centres undefined) 12.6 µM
N#Cc1c(N2CCOCC2)nc(-c2ccco2)c2c1CCCC2 3.98 µM
O=c1cc(-c2ccccc2Cl)oc2c(NS(=O)(=O)c3cc(Cl)cc(Cl)c3O)ccc(O)c12 7.08 µM
O=C(NCCc1nc2ccccc2n1CCCOc1ccccc1Cl)C1CCCCC1 1.58 µM
CC(C)Nc1nc(C#N)nc(Nc2ccccc2)n1 0.891 µM
O=C(/C=C/c1ccc2c(c1)OCO2)Nc1ccc(-n2nncc2-c2ccccc2)cc1 2.51 µM
CCN(CCO)c1nc(SC)nc2c1sc1nc(-c3ccco3)c3c(c12)CCC3 17.8 µM
CCCCNC(=O)c1ccc2nc(-c3ccco3)c(-c3ccco3)nc2c1 7.94 µM
CC(C)CCNC(=O)Cn1c(SCc2cccc(F)c2)nc2ccncc21 14.1 µM
N#Cc1nc(NCC2CC2)nc(Nc2ccccc2)n1 0.891 µM
COc1cccc(Nc2nc(C#N)nc(NC3CCCC3)n2)c1 0.199 µM
CC(C)(C)c1ccc(S(=O)(=O)c2cnc(SCC(=O)Nc3ccc(F)c(Cl)c3)[nH]c2=O)cc1 3.98 µM
O=C(NCCO)c1ccc2nc(-c3ccco3)c(-c3ccco3)nc2c1 14.1 µM
COc1ccc(OC)c(NC(=O)C(OC(=O)CNC(=O)c2ccccc2)c2ccccc2)c1 (centres undefined) 11.2 µM
N#Cc1nc(N)nc(N(c2ccccc2)c2ccccc2)n1 3.55 µM and 3.16 µM
O=C(CNC(=O)c1ccc2n[nH]nc2c1)OC(C(=O)Nc1cc(C(F)(F)F)ccc1Cl)c1ccccc1 (centres undefined) 14.1 µM
